Measured values from PubChem BioAssay (NCI).
Compounds without any hit were thinned out: in the full panel of roughly 79,000, 15% have a hit. Rule as the data show it: active = growth inhibition above about 70%; inactive = the rest.

Legend:
[1] = NCI Yeast Anticancer Drug Screen. Data for the rad50 strain (AID 155);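 also: 0% = growth of vehicle-only cultures of the same strain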; conditions: S. cerevisiae rad50 strain growth inhibition; at 50.0 µM; hits give high values
Outline: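 Readout: growth inhibition relative to vehicle-treated cultures. Compound exposure was carried out in a genetically defined yeast strain deficient in DNA damage repair.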

[2] = NCI Yeast Anticancer Drug Screen. Data for the mec2-1 strain (AID 157); conditions: S. cerevisiae mec2-1 strain, at 50.0 µM, hits give high values
Outline: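 Strain: mec2-1 (DNA repair/cell cycle alteration). Compound exposure, then growth measured; inhibition expressed relative to vehicle.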

[3] = NCI Yeast Anticancer Drug Screen. Data for the sgs1 mgt1 strain (AID 161);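 also: 0% = growth of cultures given vehicle only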; conditions: S. cerevisiae sgs1 mgt1 strain, at 50.0 µM, hits give high values
Outline: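 Mutant yeast exposed to compound; growth scored against vehicle-only wells.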

[4] = NCI Yeast Anticancer Drug Screen. Data for the cln2 rad14 strain (AID 165);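 also: 0% = growth equal to vehicle treated cultures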; conditions: S. cerevisiae cln2 rad14 strain, at 50.0 µM, hits give high values
Outline: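 Compounds are applied to the cln2 rad14 yeast strain, and growth is then compared with that of vehicle-treated cultures to give inhibition.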

[5] = NCI Yeast Anticancer Drug Screen. Data for the bub3 strain (AID 167); conditions: S. cerevisiae bub3 mutant strain, at 50.0 µM, hits give high values
Outline: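 Readout: yeast growth inhibition, expressed relative to vehicle-only wells. The test organism is a mutant strain from a panel with lesions in DNA repair or checkpoint genes.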

[6] = NCI Yeast Anticancer Drug Screen. Data for the mlh1 rad18 strain (AID 175); conditions: S. cerevisiae mlh1 rad18 strain growth inhibition; at 50.0 µM; hits give high values
Outline: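 Read-out is yeast growth inhibition, calculated against vehicle-only controls. The compound was applied to a strain engineered with DNA damage repair alterations.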

Measured: growth inhibition

CCOC(=O)c1c[nH]c2ccc3c(nc(C)n3C)c2c1=O
inactive: [1] -7.95% | [2] -1.05% | [3] -5.2% | [4] 11.9% | [5] -21.4% | [6] -47.5%

CCOC(=O)C(C(=O)OCC)C(=O)C(C)(C)C
inactive: [1] 25.8% | [2] 0.3% | [3] 0.7% | [4] 11.2% | [5] 30.5% | [6] 18.9%

CCOC1(C)OC2OC(COC(C)=O)C(OC(C)=O)C(OC(N)=O)C2O1 (stereo not given)
inactive: [1] -11.8% | [2] 0.05% | [3] -5.75% | [4] -34% | [5] -1.15% | [6] 15.2%

Cc1ccc(S(=O)(=O)CNC(=O)C(O)(O)C(F)(F)F)cc1
inactive: [1] -24.9% | [2] -2.5% | [3] -9.45% | [4] 27.8% | [5] -1.9% | [6] -12.4%

CCS(=O)(=O)Nc1ccc(NS(=O)(=O)CC)cc1
inactive: [1] 39.7% | [2] 11.3% | [3] 29.1% | [4] 16.5% | [5] 17.9% | [6] 25.4%

NC(=O)Oc1cccc(OC(N)=O)c1
inactive: [1] 8.95% | [2] -6.25% | [3] 13.9% | [4] 3.8% | [5] 18.8% | [6] 13.6%

Cc1nnc(-n2nc(-c3ccc(Cl)cc3)cc2N)[nH]c1=O
inactive: [1] 54% | [2] 12.1% | [3] 22.4% | [4] 12.8% | [5] 23.4% | [6] 34%

COC(=O)C(Cc1ccccc1)NCCN (stereo not given)
inactive: [1] -0.1% | [2] 7.4% | [3] -3.9% | [4] -17% | [5] -5.95% | [6] 2.1%

CC(=O)Oc1ccc(=O)[nH]c1
inactive: [1] 1.3% | [2] -11.9% | [3] 2.2% | [4] -18.4% | [5] 2.75% | [6] -48%

CC(=O)Nc1ccc2c(c1)Cc1c(F)cc(F)cc1-2
inactive: [1] 35.9% | [2] -9% | [3] 19.6% | [4] 16.1% | [5] 21.9% | [6] 39.8%

COc1ccc(C(=O)N/N=C/c2ccccc2OC)cc1
inactive: [1] -3.1% | [2] 31% | [3] 25.4% | [4] -10.6% | [5] 27.9% | [6] 32%

CN(C)c1ccc([N+](=O)[O-])c2c1CCC2
inactive: [1] 9.7% | [2] -4.55% | [3] 7.25% | [4] 5.6% | [5] 6.85% | [6] 6.55%

Cc1cccc(C)c1NC(=S)/N=C/C1=C(O)c2ccccc2C1=O
inactive: [1] -36.8% | [2] -17.2% | [3] -10.2% | [4] 13.8% | [5] -7.5% | [6] 23.6%

CN(C)c1ncnc2c1cnn2-c1ccc(Cl)cc1
inactive: [1] -6.15% | [2] -6.2% | [3] -9.3% | [4] -36.6% | [5] -0.95% | [6] -8.45%

O=C(OC1C#CCSCC#C/C=C\1)c1cnc2ccccc2n1 (stereo not given)
inactive: [1] -34% | [2] -13.4% | [3] -24.3% | [4] -11.2% | [5] -2.55% | [6] -23%

O=C(/C=C\c1ccccc1)OC(c1ccccc1)c1ccc(Br)cc1 (stereo not given)
inactive: [1] 17.9% | [2] 6.25% | [3] 14.1% | [4] -3.95% | [5] -3.4% | [6] 8%

O=c1c2c(-c3cc(-c4ccccc4)nc4[nH]n(-c5ccccc5)c(=O)c34)cc(-c3ccccc3)nc2[nH]n1-c1ccccc1
inactive: [1] 0.45% | [2] -6.2% | [3] 0.35% | [4] -38.5% | [5] 4.85% | [6] -22.6%

Clc1ccc2nsnc2c1
inactive: [1] 14.2% | [2] -12.8% | [3] 24.9% | [4] 16.8% | [5] 18.9% | [6] 35%

O=C(O)c1ccc(Cl)cc1C(=O)c1ccc(Cl)cc1
inactive: [1] 1.25% | [2] 8.75% | [3] -2.55% | [4] -42.9% | [5] -1.7% | [6] -13.1%

O=P(c1ccccc1)(c1ccccc1)c1ccccc1OCCCO
inactive: [1] 8.3% | [2] 3.2% | [3] 4.35% | [4] 24.8% | [5] 4.4% | [6] 3.15%
